Sampled rows, rich in hits. Any-hit rate of the full collection: about 7%.
JMJD2A Tudor = JMJD2A Tudor domain (human) inhibition; AlphaScreen JMJD2A-Tudor / H3K4me3 peptide binding; Potency, µM (highest dose often 114 µM), without a hit: at the highest dose activity change, negative = inhibition, usual class: inhibitors; hit rate 4.4% among 390,000; AID 504339; note: potency is the fitted concentration of half-maximal effect; % is set by controls: 0 for no effect and ±100 for the full control effect; nearly all actives have a fitted effect of over 50% in size
BAZ2B inh = inhibitors of human BAZ2B bromodomain | hit rate 4.4% among 360,000 | AlphaScreen BAZ2B-H3K14Ac peptide displacement | Potency, µM (highest dose often 114 µM), for inactives: top-dose activity change, negative = inhibition, usual class: inhibitors | Q9UIF8; note: potency is the fitted concentration of half-maximal effect; % is set by controls: 0 for no effect and ±100 for the full control effect; nearly all actives have a fitted effect of over 60% in size
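BAZ2B (50 nM) with biotin-H3(5-23)K14Ac peptide (50 nM) in PBS pH 7.4, 0.01% Tween-20, preformed 30 min, then compound 30 min at room temperature; top concentration 110uM. AlphaScreen streptavidin donor/nickel chelate acceptor beads (10 ug/mL final), 20 min dark, signal read.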
GCN5L2 inh = inhibitors of human GCN5L2 histone acetyltransferase; Q92830; GCN5L2 HAT assay, ThioGlo1 CoA-SH fluorescence; Potency, µM (series often up to 58.9 µM), for the others: top-dose activity change, negative = inhibition, actives largely listed as inhibitors; hit rate 0.21% among 390,000; AID 504327; note: potency is the fitted concentration of half-maximal effect; % is set by controls: 0 for no effect and ±100 for the full control effect
Target sequence (Q92830 whole entry, looked up): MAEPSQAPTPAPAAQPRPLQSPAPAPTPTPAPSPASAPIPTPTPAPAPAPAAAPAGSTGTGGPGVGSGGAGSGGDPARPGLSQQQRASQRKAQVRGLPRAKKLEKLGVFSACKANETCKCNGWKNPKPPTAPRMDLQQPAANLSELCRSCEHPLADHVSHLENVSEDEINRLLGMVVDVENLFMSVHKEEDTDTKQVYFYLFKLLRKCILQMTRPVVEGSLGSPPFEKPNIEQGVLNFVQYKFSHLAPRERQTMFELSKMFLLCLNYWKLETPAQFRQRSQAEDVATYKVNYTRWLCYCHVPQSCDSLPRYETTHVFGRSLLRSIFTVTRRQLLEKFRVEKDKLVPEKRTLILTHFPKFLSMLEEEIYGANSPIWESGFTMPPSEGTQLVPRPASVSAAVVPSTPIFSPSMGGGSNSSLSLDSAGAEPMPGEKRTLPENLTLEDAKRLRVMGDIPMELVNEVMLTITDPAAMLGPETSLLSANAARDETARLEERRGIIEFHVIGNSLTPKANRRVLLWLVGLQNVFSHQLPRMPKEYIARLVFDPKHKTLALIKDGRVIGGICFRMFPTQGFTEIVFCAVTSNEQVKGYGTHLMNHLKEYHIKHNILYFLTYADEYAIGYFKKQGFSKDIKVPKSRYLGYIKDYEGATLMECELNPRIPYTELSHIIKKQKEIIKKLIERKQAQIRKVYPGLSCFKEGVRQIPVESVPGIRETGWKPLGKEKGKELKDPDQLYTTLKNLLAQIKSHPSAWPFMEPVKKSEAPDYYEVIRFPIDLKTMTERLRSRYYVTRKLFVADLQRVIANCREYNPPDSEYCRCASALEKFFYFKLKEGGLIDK
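Preincubate 20nM GCN5L2 with compound 15 min, RT → add 50uM ThioGlo1 + 75uM H3(1-25) + 70uM acetyl-CoA → read fluorescence 0 and 20 min. Primary qHTS; fluorescent artifacts likely.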
PLK1 PBD inh = PLK1 (human) polo-box domain binding inhibition; Plk1 PBD binding of FITC phosphopeptide, fluorescence polarization; hit rate 2.8% among 360,000; AID 720504; P53350; Potency, µM, inactives show max response, negative = inhibition, hits mostly inhibitors; note: potency is the fitted concentration of half-maximal effect; series mostly up to about 57 µM; % is set by controls: 0 for no effect and ±100 for the full control effect; nearly all actives have a fitted effect of over 65% in size
PI5P4K alpha inh = inhibitors of human PI5P4K alpha. max response, %. AID 652105. hit rate 1.2% among 330,000. PI5P4Kalpha enzyme, ADP-Glo luminescence, 60 min; stronger effect = lower value. P48426; active = max response of -50% or lower; inconclusive = between -30% and -50%; inactive = -30% or higher; note: value at the top dose of about 77 µM; % is set by controls: 0 for no effect and ±100 for the full control effect
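Reactions run in 0.038 M HEPES pH 7.4, 0.28 mM EGTA, 0.1% CHAPS and 5% DMSO, with PI5P4Kalpha, substrate, compound and 5 microM ATP final, one hour at room temperature. Readout is ADP-Glo luminescence.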
HP1b binding inh = blocks HP1-beta chromodomain binding to methylated histone tails. P83916. AlphaScreen HP1-beta / biotin-H3K9me3 peptide binding. Potency, µM (highest dose often 114 µM), inactives show at the top dose activity change, negative = inhibition, hits mostly inhibitors. hit rate 0.56% among 390,000; note: potency is the fitted concentration of half-maximal effect; nearly all actives have a fitted effect of over 70% in size
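HP1-beta protein (50 nM final) preincubated 30 min at room temperature with biotinylated H3(1-18)K9me3 peptide (50 nM) in PBS pH 7.4, 0.01% Tween-20, then compound added for 30 min. AlphaScreen streptavidin donor/nickel chelate acceptor beads (10 ug/mL final), 30 min dark, luminescence read.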
* = called active by the depositor; u = inconclusive; x = not tested or not shown; [ ] = another dose, or the depositor's remark. Unless noted, calls come from the whole dose curve; as a rule, active = well fitted curve in the direction sought with a large enough effect; inconclusive = small, poorly fitted or top-dose-only effect, or another doubt; inactive = no such curve, though single readings can be large; an effect the other way counts as inactive or inconclusive.

SMILES	JMJD2A Tudor	BAZ2B inh	GCN5L2 inh	PLK1 PBD inh	PI5P4K alpha inh	HP1b binding inh
CCCSc1nc2sc3c(c2c(=O)n1-c1ccccc1)CCC(C)C3 (centres undefined)	-11.1%	3.6%	-2.7%	x	x	16.5%
C[C@H]1CN([C@@H](C)CO)C(=O)CCCn2nncc2CO[C@@H]1CN(C)C(=O)Nc1ccc2c(c1)OCO2	x	x	x	5.32µM*	5.0	x
O=C(CN1CCN(C(C(=O)Nc2cc(C(F)(F)F)ccc2Cl)c2ccccc2)CC1)NC1CC1 (centres undefined)	-18.8%	x	x	-3.1%	6.7	23.1%
COCC(=O)N1CCC(Oc2ccc(C(=O)N3C[C@H]4CC[C@H]3C4)cc2)CC1	-1.4%	-7.2%	-0.6%	2.3%	5.5	36.5%
COc1ccc(C(=O)N/C(=C/c2ccco2)C(=O)N2CCCCCC2)cc1	-22.6%	u	-5.8%	-15.1%	-5.2	20.8%
CCN(CCCNC(=O)CC(C(=O)N1CCc2ccccc21)n1ccnc1)c1cccc(C)c1 (centres undefined)	50.1µM*	37.3%	-19.5%	-9.5%	x	-34.4%
CC1(C(=O)Nc2ccccc2)CCN1C(=O)CCc1ccc(Cl)cc1Cl (centres undefined)	x	x	x	-12.3%	9.1	x
Cc1ccc(CCNC(=O)C2CCCN(S(=O)(=O)c3c(C)nn(C)c3C)C2)cc1 (centres undefined)	u	-3.7%	-4.5%	26.7µM*	-2.4	9.3%
OC(COc1ccccc1F)CN1CCC(Cc2ccccc2)CC1 (centres undefined)	-14.8%	-0.6%	-9.3%	-12.6%	5.0	26.7%
COc1ccc(-c2nnn3c2nc(NCc2ccc(C)cc2)c2ccccc23)cc1	3.6%	0.1%	1.0%	x	x	25.6%
CCCc1nn2c(=O)cc(CSCC(=O)Nc3nnc(CC)s3)nc2s1	-17.8%	-6.2%	-0.7%	-8.5%	1.2	46.0%
O=C(O)c1cc(N=Nc2ccc(-c3ccc(N=Nc4ccc(O)c(C(=O)O)c4)cc3)cc2)ccc1O	x	x	3.16µM*	x	x	x
CCN1CCN(CCCNC(=O)c2ccc(/C=C3/Sc4ccccc4N(Cc4ccccc4F)C3=O)cc2)CC1	39.8µM*	u	-10.8%	-10.8%	-28.3	-3.3%
CN(C)C(=S)c1ccccc1	u	-10.9%	-8.6%	21.2µM*	-19.4	u
Oc1nc(Nc2cccc(Cl)c2)sc1/C=C1\C=Nc2ccccc21	u	-38.0%	-6.5%	-19.7%	-61.6*	-16.6%
CCC1Nc2ncnc(N3CCN(c4ccccn4)CC3)c2N(Cc2ccc(Cl)cc2)C1=O (centres undefined)	u	56.2µM*	-0.4%	-15.1%	-6.9	0.2%
Cc1onc(C(=O)Nc2sc3c(c2C#N)CCCC3)c1[N+](=O)[O-]	-20.0%	-64.8%	-2.6%	26.7µM*	-3.8	-7.5%
O=C(CN1C(=O)NC2(CCCCC2)C1=O)Nc1ccc(Cl)c(S(=O)(=O)N2CCOCC2)c1	-19.1%	-20.5%	-7.4%	2.1%	0.2	19.9%
CCOc1cccc2sc(N(CCN(C)C)C(=O)/C=C/c3cccs3)nc12	44.7µM*	u	-1.4%	-4.7%	4.6	-10.1%
CCN(C(=O)c1sc2nc3n(c(=O)c2c1C)CCCCC3)c1ccccc1F	-1.6%	-34.4%	-19.7%	x	x	57.5%
COc1ccc(N2CCN(C(=O)CN3CCN(C(c4ccccc4)c4ccccc4)CC3)CC2)cc1	25.1µM*	50.1µM*	-2.2%	9.6%	-1.9	-72.7%
Cn1c(=O)c2cc(NC(=O)NCCc3cccs3)ccc2n1-c1ccc(C(C)(C)C)cc1	x	x	x	1.5%	-0.1	x
Cn1ccsc1=NC(=O)c1ccc(S(=O)(=O)C(F)F)cc1	-20.7%	-5.7%	-4.3%	1.1%	-5.8	-9.0%
Nc1sc2c(c1C(=O)NC1CCS(=O)(=O)C1)CCC2 (centres undefined)	6.9%[11.4 µM]	-36.0%	0.4%	16.8µM*	-27.4	6.9%
O=C(NNS(=O)(=O)c1ccccc1F)c1cccc(S(=O)(=O)N2CCOCC2)c1	11.2µM*	-5.2%	-2.6%	-17.6%	-5.8	2.8%
SMILES	JMJD2A Tudor	BAZ2B inh	GCN5L2 inh	PLK1 PBD inh	PI5P4K alpha inh	HP1b binding inh
Cc1cc(Br)ccc1OCCCCNCCO	3.16µM*	u	2.6%	-2.4%	1.0	u
COc1ccccc1CNC(=O)CC(C)C	28.2µM*	2.4%	-3.3%	11.9µM*	u	u
COc1cc2c(cc1OC)CN(Cc1cc(OC)c3c(c1)OCO3)CC2	8.91µM*	50.1µM*	5.4%	-7.4%	0.1	-9.3%
COC(=O)c1ccc(CNC(=O)CSC(C)C(=O)Nc2cc(C)on2)cc1 (centres undefined)	-0.7%	-3.1%	-0.8%	-0.8%	0.3	42.3%
COc1ccc(CNC(=O)c2sc(=S)n(-c3ccccc3)c2N)cc1	-21.7%	-10.6%	-15.4%	13.4µM*	-19.5	u
OC(COC(c1ccc(Cl)cc1)c1ccc(Cl)cc1)CN1CCN(c2ccccn2)CC1 (centres undefined)	u	50.1µM*	-8.7%	-5.9%	23.3	-4.7%
Cn1c(=O)c2nc3ccc(NC(=O)C(F)(F)F)cc3nc2n(C)c1=O	3.1%	-1.0%	0.2%	x	x	37.2%
CNC(=S)NNC(=O)c1ccc(=O)n(Cc2cccc(C(F)(F)F)c2)c1	u	-4.9%	-1.3%	2.99µM*	u	-7.9%
CCNc1nc(NCC)n2c(SCC(=O)Nc3ccc(Br)cc3F)nnc2n1	u	u	-13.6%	13.4µM*	-21.0	u
CCCN1C(=O)S/C(=C/c2ccc(N3CCOCC3)o2)C1=O	-20.3%	u	-11.0%	105.4%	-11.9	19.7%
CN(Cc1ccco1)S(=O)(=O)c1ccc(CN2C(=O)c3cccnc3C2=O)s1	31.6µM*	-35.8%[57.1 µM]	0.7%	26.7µM*	2.4	10.3%
CC1CCN(C(=O)COC(=O)c2ccc(=O)n(Cc3ccccc3)n2)CC1	-11.6%	-4.7%	-0.2%	-4.1%	4.1	23.0%
Fc1ccccc1CN1CCC(Cc2ccccc2)CC1	0.891µM*	u	-3.0%	-9.5%	3.1	u
Cc1cc(C)c2nc(NNC(=O)c3ccc(S(=O)(=O)N4CCCC(C)C4)cc3)sc2c1 (centres undefined)	u	8.91µM*	-12.9%	-15.5%	4.3	-22.3%
Cc1ccc(S(=O)(=O)N2CCN=C2SCc2ccccc2)cc1	35.4%	34.0%	-10.2%	29.9µM*	0.9	30.8%
O=C(Nc1nc2ccsc2c(=O)s1)c1ccco1	35.5µM*	u	8.3%	-20.0%	0.0	u
Cc1ccccc1NC(=O)CC1SC(=O)N(c2ccccc2)C1=O (centres undefined)	-14.5%[11.4 µM]	u	-2.7%	10.6µM*	2.0	-13.9%
O=c1c2[nH]c3cc(Br)sc3c2cnn1Cc1ccccc1F	39.8µM*	x	x	x	x	x
COc1ccc(C(=O)Nc2ccc(N(C)Cc3ccccc3)c(C(=O)O)c2)cc1	u	u	-1.3%	x	x	6.7%
CC1(C(=O)NCc2ccccc2)CN(S(C)(=O)=O)CC(=O)N1Cc1cccc(F)c1 (centres undefined)	x	x	x	-3.8%	-3.4	x
Cc1ccc(Cn2c(=O)n(Cc3ccccc3Cl)c(=O)c3ccccc32)cc1	-15.4%	-1.6%	1.3%	x	x	7.3%
